The values that follow come from PubChem BioAssay (EPA / NIEHS).

A word on the AC50: it is the concentration at which the activity in the assay is half-maximal.

For experiment [1], the target named is Hepatocyte nuclear factor 3-beta (Homo sapiens) (UniProt Q9Y261). The experiment in a line: ATG_FoxA2_CIS: Attagene CIS-FACTORIAL HepG2 Assay for human Forkhead box A2 (FOXA2) (AID 2282942). The note with it: HepG2 cis-reporter transcription factor activity, 24 h; actives raise or lower the signal. Put shortly:
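In transiently transfected human HepG2 cells, promoter-driven reporter mRNA levels after 24 h chemical exposure are determined via RT-PCR with capillary electrophoresis. DMSO serves as baseline for bidirectional fitting.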

Experiment [2] in a line: ATG_GRE_CIS: Attagene CIS-FACTORIAL HepG2 Assay for human Glucocorticoid Response Elements (GRE) (AID 2282947). As to conditions: HepG2 GRE cis-reporter, Attagene multiplex mRNA; actives raise or lower the signal. Summed up:
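HepG2 cells transiently transfected with multiple cis-promoter reporter units measure endogenous TF activity; 24 h compound exposure. Reporter mRNA quantified by RT-PCR, FAM labelling, HpaI digestion and capillary electrophoresis; bidirectional fit vs DMSO baseline.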

The target in experiment [3] is Hypoxia-inducible factor 1-alpha (Homo sapiens) (UniProt Q16665). Description: ATG_HIF1a_CIS: Attagene CIS-FACTORIAL HepG2 Assay for human Hypoxia Inducible Factor 1 (HIF1A) (AID 2282951). The note with it: HepG2 Attagene cis-factorial HIF1a reporter transcription; actives raise or lower the signal. Summed up: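 In this multiplexed cell assay, HepG2 cells bearing transfected cis reporters are dosed for 24 h and reporter mRNA is read by RT-PCR plus capillary electrophoresis; signal increases and decreases are both scored against DMSO.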
Hypoxia-inducible factor 1-alpha (Homo sapiens), sequence (Q16665 whole entry, looked up): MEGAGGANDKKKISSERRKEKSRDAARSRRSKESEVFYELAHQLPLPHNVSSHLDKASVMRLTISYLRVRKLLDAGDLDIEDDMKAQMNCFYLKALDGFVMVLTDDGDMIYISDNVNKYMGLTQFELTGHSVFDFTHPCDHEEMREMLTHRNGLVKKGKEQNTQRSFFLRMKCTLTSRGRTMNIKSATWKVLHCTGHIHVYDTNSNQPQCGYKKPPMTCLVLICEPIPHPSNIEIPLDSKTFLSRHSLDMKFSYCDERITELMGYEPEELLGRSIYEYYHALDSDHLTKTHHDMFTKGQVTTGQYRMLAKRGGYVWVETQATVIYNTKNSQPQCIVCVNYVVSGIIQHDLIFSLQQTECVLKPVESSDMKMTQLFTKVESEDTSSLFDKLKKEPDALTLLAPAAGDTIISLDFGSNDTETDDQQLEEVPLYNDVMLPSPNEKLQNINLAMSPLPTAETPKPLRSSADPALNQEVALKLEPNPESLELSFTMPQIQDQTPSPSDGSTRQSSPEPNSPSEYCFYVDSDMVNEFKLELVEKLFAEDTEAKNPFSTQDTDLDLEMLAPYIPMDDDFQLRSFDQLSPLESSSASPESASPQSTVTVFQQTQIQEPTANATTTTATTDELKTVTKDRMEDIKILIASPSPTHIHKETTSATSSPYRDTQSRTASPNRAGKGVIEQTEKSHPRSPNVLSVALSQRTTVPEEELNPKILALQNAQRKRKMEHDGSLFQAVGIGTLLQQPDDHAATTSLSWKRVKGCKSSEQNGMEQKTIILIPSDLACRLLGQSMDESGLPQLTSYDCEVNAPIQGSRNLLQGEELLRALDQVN

For experiment [4], the target named is Heat shock factor protein 1 (Homo sapiens) (UniProt Q00613). Description: ATG_HSE_CIS: Attagene CIS-FACTORIAL HepG2 Assay for human Heat Shock Transcription Factor 1 (HSE) (AID 2282953). The note with it: HepG2 HSE cis-reporter, Attagene RNA transcription; actives raise or lower the signal. Put shortly: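 Endogenous transcription factor activity captured via cis-promoter reporter units transfected into HepG2; treatment lasted 24 h. Fluorescence intensity of reporter fragments analysed with bidirectional curve fitting, DMSO baseline.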
Heat shock factor protein 1 (Homo sapiens), sequence (Q00613 whole entry, looked up, the tested form may be a part): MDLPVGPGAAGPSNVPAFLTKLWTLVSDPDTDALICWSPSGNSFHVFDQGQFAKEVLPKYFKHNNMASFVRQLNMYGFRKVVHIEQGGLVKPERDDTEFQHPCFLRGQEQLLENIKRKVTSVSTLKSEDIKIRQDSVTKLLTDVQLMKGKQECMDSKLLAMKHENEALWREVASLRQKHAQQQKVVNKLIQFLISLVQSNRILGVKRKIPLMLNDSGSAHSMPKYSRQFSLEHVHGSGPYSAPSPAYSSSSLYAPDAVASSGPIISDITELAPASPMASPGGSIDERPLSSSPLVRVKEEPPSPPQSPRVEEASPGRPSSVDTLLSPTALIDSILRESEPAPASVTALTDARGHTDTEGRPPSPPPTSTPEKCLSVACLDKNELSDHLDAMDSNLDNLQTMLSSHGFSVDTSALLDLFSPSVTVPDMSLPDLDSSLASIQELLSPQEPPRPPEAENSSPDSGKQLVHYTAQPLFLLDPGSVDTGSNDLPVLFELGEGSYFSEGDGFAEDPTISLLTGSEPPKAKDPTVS

Experiment [5] has as its target Cellular tumor antigen p53 (Homo sapiens) (UniProt P04637). Description: ATG_p53_CIS: Attagene CIS-FACTORIAL HepG2 Assay for human p53 Transcription Factor (AID 2282994). The note with it: HepG2 p53 cis-element reporter, Attagene mRNA; actives raise or lower the signal. Summed up: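 HepG2 cells transiently transfected with cis-regulated multiple reporter transcription units, dosed 24 h. Reporter mRNA measured by RT-PCR, 6-FAM primer extension, HpaI digestion and capillary electrophoresis; bidirectional fit relative to DMSO.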

Experiment [6] in a line: ATG_FoxO_CIS: Attagene CIS-FACTORIAL HepG2 Assay for human Forkhead box O (FoxO) (AID 2282943). The note with it: HepG2 Attagene cis-reporter, FoxO element, mRNA; actives raise or lower the signal. Summed up:
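Values reflect reporter mRNA induction or loss in HepG2 cells 24 h post-dosing, fitted bidirectionally with DMSO as negative control and baseline. Detection used RT-PCR and fluorescence capillary electrophoresis.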

Experiment [7] addresses Hepatocyte nuclear factor 6 (Homo sapiens) (UniProt Q9UBC0). The experiment in a line: ATG_HNF6_CIS: Attagene CIS-FACTORIAL HepG2 Assay for human Hepatocyte Nuclear Factor 6 (HNF6) (AID 2282952). As to conditions: HepG2 Attagene cis-factorial HNF6 reporter transcription; actives raise or lower the signal. Put shortly: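 Transiently transfected HepG2 cells expressing cis-regulated reporter transcription units were exposed to chemical for 24 h in a 24-well format. Reporter transcript abundance was determined by fluorescence capillary electrophoresis.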

For experiment [8], the target named is Nuclear respiratory factor 1 (Homo sapiens) (UniProt Q16656). The experiment in a line: ATG_NRF1_CIS: Attagene CIS-FACTORIAL HepG2 Assay for human Nuclear Respiratory Factor 1 (NRF1) Orphan Gene (AID 2282987). As to conditions: HepG2 NRF1 cis-element reporter, Attagene multiplex; actives raise or lower the signal. Summed up: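 Transcriptional reporter readout, one component of a 52-endpoint multiplexed HepG2 panel. Exposure 24 h; mRNA detected via RT-PCR and fluorescent capillary electrophoresis; fitting in both directions against DMSO.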
Nuclear respiratory factor 1 (Homo sapiens), sequence (Q16656 whole entry, looked up): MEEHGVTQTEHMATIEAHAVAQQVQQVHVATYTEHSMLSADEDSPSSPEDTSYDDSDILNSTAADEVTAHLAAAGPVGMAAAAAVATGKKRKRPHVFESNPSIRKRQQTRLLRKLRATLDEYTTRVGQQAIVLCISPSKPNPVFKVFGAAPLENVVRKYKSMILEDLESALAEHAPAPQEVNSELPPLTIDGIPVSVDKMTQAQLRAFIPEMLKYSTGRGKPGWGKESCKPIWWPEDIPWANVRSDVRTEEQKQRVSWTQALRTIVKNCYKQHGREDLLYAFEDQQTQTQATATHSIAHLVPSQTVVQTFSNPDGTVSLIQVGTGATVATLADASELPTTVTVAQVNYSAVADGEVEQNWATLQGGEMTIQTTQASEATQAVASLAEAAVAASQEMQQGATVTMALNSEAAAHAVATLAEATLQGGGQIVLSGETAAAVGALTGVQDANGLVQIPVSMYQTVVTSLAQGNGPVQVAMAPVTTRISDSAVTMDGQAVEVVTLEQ

A short description of experiment [9]: ATG_NRF2_ARE_CIS: Attagene CIS-FACTORIAL HepG2 Assay for human Nuclear Factor Erythroid 2 Related Factor 2 (NFR2) response to Antioxidant Response Elements (ARE) (AID 2282992). The note with it: HepG2 Attagene ARE/NRF2 reporter, transcription factor activity; actives raise or lower the signal. Put shortly:
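HepG2 cells transiently transfected with multiplexed cis-element reporter constructs, 24 h after chemical dosing; reporter mRNA quantified by RT-PCR, fluorescent primer extension, HpaI digestion and capillary electrophoresis. Bidirectional fit relative to DMSO.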

Read-out in experiment [10]: Interleukin-8 (IL8), CXCL8 (gene 3576)
The experiment in a line: BSK_3C_IL8: BioMAP Diversity Plus: 3C Assay for Interleukin-8 (IL8) Biomarker Activity (AID 2283020). The note with it: primary human endothelial cells (HUVEC); actives raise or lower the signal. Put shortly: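 Primary human umbilical vein endothelial cells (3C system) were exposed to test chemical for 24 h, then IL-8 was quantified by ELISA. Responses were fitted bidirectionally against DMSO vehicle as baseline.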

Read-out in experiment [11]: Thrombomodulin, THBD (gene 7056)
Description: BSK_3C_Thrombomodulin: BioMAP Diversity Plus: 3C Assay for Thrombomodulin Biomarker Activity (AID 2283029). As to conditions: primary human endothelial cells (HUVEC); actives raise or lower the signal. Put shortly:
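Primary human umbilical vein endothelial cells (3C system) were exposed to chemical for 24 h, then thrombomodulin levels were measured by ELISA. Activity was fitted bidirectionally against the DMSO negative control as baseline.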

Read-out in experiment [12]: Urokinase-type plasminogen activator receptor (uPAR), PLAUR (gene 5329)
The experiment in a line: BSK_4H_uPAR: BioMAP Diversity Plus: 4H Assay for Urokinase-type plasminogen activator receptor (uPAR) Biomarker Activity (AID 2283030). As to conditions: primary human endothelial cells (HUVEC); actives raise or lower the signal. Summed up: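 HUVEC, 24 h post-dose; uPAR by ELISA; bidirectional fit vs DMSO baseline.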

Read-out in experiment [13]: Vascular endothelial growth factor receptor 2 (Homo sapiens) (UniProt P35968)
Description: BSK_4H_VEGFRII: BioMAP Diversity Plus: 4H Assay for Vascular endothelial growth factor receptor 2 (VEGFR2) Biomarker Activity (AID 2283031).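 On AC50: cell-surface VEGFR2 protein level quantified by ELISA.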 As to conditions: primary human endothelial cells (HUVEC); actives raise or lower the signal. Summed up: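 HUVEC (human primary), 4H system; 24 h post-dose; VEGFRII by ELISA; bidirectional curve fit vs DMSO baseline; gain or loss of signal scored.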

Read-out in experiment [14]: Monokine induced gamma interferon (MIG), CXCL9 (gene 4283)
The experiment in a line: BSK_CASM3C_MIG: BioMAP Diversity Plus: CASM3C Assay for Monokine induced gamma interferon (MIG) Biomarker Activity (AID 2283048).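 Further: MIG protein level measured by ELISA.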 The note with it: primary human coronary artery smooth muscle cells; actives raise or lower the signal.

Read-out in experiment [15]: serum amyloid A (SAA), SAA1 (gene 6288)
The experiment in a line: BSK_CASM3C_SAA: BioMAP Diversity Plus: CASM3C Assay for serum amyloid A (SAA) Biomarker Activity (AID 2283049).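 Further: SAA protein level quantified by ELISA.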 As to conditions: primary human coronary artery smooth muscle cells; actives raise or lower the signal.

Read-out in experiment [16]: Thrombomodulin, THBD (gene 7056)
Description: BSK_CASM3C_Thrombomodulin: BioMAP Diversity Plus: CASM3C Assay for Thrombomodulin Biomarker Activity (AID 2283051).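 Further: thrombomodulin protein level measured by ELISA 24 h after dosing.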 As to conditions: primary human coronary artery smooth muscle cells; actives raise or lower the signal.

Read-out in experiment [17]: Vascular cell adhesion molecule 1 (VCAM1), VCAM1 (gene 7412)
Description: BSK_CASM3C_VCAM1: BioMAP Diversity Plus: CASM3C Assay for Vascular cell adhesion molecule 1 (VCAM1) Biomarker Activity (AID 2283055).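 Further: VCAM-1 protein level quantified by ELISA on the cells.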 The note with it: primary human coronary artery smooth muscle cells; actives raise or lower the signal.

Read-out in experiment [18]: Interleukin-8 (IL8), CXCL8 (gene 3576)
Description: BSK_LPS_IL8: BioMAP Diversity Plus: LPS Assay for Interleukin-8 (IL8) Biomarker Activity (AID 2283078). The note with it: primary human HUVEC with PBMC; actives raise or lower the signal. Put shortly: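 HUVEC + PBMC co-culture, LPS-activated; test chemicals dosed, IL-8 read by ELISA at 24 h. Bidirectional curve fit vs DMSO baseline (gain or loss of signal).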

Read-out in the next experiment: CD40, CD40 (gene 958)
The experiment in a line: BSK_SAg_CD40: BioMAP Diversity Plus: SAg Assay for CD40 Biomarker Activity (AID 2283088). As to conditions: primary human HUVEC with PBMC; actives raise or lower the signal. Summed up:
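HUVEC/PBMC co-culture, 24 h post-dose; CD40 by ELISA, fluorescence intensity; bidirectional fit vs DMSO negative control.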

Read-out in experiment [19]: Collagen I, COL1A1 (gene 1277)
The experiment in a line: BSK_hDFCGF_CollagenI: BioMAP Diversity Plus: hDFCGF Assay for Collagen I Biomarker Activity (AID 2284250). As to conditions: primary human foreskin fibroblasts. Summed up:
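Primary human foreskin fibroblasts (hDFCGF system) exposed to chemical for 24 h; Collagen I measured by ELISA. Activity fitted in the positive direction relative to DMSO baseline, with SRB total-protein staining in parallel cultures for overt cytotoxicity.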

SMILES strings stand for the structures. Several values for one entry are separate records, joined by “and”; a condition that tells them apart may be missing. Equal entries are not always repeated. A structure can be active in one record and inactive in another. Activity calls are given as the source filed them. How the source made its calls: active means hit-call score of the fitted dose curve at least 0.9, where 1 is the maximum; inactive means score below 0.9.

Hepatocyte nuclear factor 3-beta (Homo sapiens), sequence (Q9Y261 whole entry, looked up): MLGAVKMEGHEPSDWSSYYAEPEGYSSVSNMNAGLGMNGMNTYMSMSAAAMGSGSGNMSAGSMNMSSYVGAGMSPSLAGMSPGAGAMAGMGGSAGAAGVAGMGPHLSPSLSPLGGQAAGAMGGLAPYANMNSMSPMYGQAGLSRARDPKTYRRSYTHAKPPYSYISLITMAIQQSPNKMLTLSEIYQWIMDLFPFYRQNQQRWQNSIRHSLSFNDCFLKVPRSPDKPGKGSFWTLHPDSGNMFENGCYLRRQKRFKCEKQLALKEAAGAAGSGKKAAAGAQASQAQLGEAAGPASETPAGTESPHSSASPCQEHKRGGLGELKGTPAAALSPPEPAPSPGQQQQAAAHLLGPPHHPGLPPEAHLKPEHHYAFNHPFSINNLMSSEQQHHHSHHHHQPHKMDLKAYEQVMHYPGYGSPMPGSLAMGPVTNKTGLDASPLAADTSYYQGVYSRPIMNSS
Cellular tumor antigen p53 (Homo sapiens), sequence (P04637 whole entry, looked up): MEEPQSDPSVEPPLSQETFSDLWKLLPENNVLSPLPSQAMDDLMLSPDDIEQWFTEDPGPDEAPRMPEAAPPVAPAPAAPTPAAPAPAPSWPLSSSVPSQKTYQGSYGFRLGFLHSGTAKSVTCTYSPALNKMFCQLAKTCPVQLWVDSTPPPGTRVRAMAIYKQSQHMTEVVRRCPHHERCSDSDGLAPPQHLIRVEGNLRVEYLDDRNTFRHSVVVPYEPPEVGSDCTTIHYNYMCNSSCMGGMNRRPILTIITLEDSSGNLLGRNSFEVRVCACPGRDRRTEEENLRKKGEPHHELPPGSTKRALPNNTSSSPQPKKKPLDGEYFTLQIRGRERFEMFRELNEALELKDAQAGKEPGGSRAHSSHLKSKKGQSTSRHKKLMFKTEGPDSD
Hepatocyte nuclear factor 6 (Homo sapiens), sequence (Q9UBC0 whole entry, looked up): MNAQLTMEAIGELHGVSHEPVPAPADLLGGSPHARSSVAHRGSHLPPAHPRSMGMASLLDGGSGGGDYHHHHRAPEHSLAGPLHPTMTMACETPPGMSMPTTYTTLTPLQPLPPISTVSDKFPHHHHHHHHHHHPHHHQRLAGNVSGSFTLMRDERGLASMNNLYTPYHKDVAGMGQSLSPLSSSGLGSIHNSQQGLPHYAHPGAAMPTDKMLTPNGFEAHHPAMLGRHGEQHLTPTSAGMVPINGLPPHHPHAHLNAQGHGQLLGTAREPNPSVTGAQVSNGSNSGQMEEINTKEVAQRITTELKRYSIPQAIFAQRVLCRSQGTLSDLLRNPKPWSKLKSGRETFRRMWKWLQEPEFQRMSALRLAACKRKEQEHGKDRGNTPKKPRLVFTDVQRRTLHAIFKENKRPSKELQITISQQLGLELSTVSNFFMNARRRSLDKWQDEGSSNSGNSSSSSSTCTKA

For the molecule `COc1ccc2ccccc2c1`, the molecule was called inactive in experiment [1], in [2], in [3], in experiment [4] and in [5].
As for `CC[N+](CC)(CC(=O)Nc1c(C)cccc1C)Cc1ccccc1`, the call in [1], in experiment [6], in experiment [3], in [7], in [8] and in experiment [9] was inactive. Also, the result in experiment [10], in [11], in experiment [12], in experiment [13], in [14] and in experiment [15] was inactive. The outcome in experiment [16] was “inactive”; in [17], “inactive”; with CD40, CD40 (gene 958) it was “inactive”. In addition, the concentration at half-maximal activity (AC50) in experiment [18] was 0.182 µM (active).
With `CCCCC(CC)COC(=O)C=Cc1ccc(OC)cc1` (centres undefined), the concentration at half-maximal activity (AC50) was 30.8 µM (active) and 28.7 µM (active) in experiment [10]; 9.77 µM (active) and 8.63 µM (active) in [11]; 31.7 µM (active) in [13]; 32.4 µM (active) in experiment [14]; 32.3 µM (active) in experiment [15]; 14.9 µM (active) in experiment [17]. In addition, the AC50 in experiment [18] was 12.9 µM (active); with CD40, CD40 (gene 958), 32.1 µM (active) and 31.9 µM (active); in experiment [19], 9.37 µM (active). The outcome in [12], in experiment [13], in [14], in experiment [15], in experiment [16] and in experiment [17] was inactive. The result in [18] and in experiment [19] was inactive.
For `C=CCOCC(CC)(CO)COCC=C`, the molecule was called inactive in [6], in experiment [2], in experiment [3], in [7], in experiment [4] and in experiment [8]. The result in experiment [9] and in [5] was inactive.
Take `C1CN(CCOCCN2CCOCC2)CCO1`: the AC50 in [10] was 9.48 µM (active); in [14], 1.82 µM (active); in experiment [18], 4.01 µM (active). Moreover, the result in [10], in experiment [11], in [12], in [13], in [14] and in experiment [15] was inactive. Also, the outcome in experiment [16] was “inactive”; in experiment [17], “inactive”; in experiment [18] it was “inactive”; in the experiment with CD40, CD40 (gene 958), “inactive”; in experiment [19], “inactive”.
`CC/C=C\CCO`: the molecule was called inactive in experiment [1], in experiment [6], in experiment [2], in experiment [3], in experiment [7] and in experiment [4]. The outcome in [8], in [9] and in experiment [5] was inactive.
